Of roughly 8,800 targets only a part is listed; those with a hit were picked by preference. About 0.5% of all pairs of compound and target were hits.
Experiments:
Test in all cases: log2 fold change, soluble protein after heating vs DMSO (PISA); higher = thermal stabilisation; K562 lysate, 10 uM; active = over 0.2 and 3.5 SD of the protein, either way, in both replicates (recomputed)
[1] = compound: CS(=O)(=O)CCNCc1ccc(-c2ccc3ncnc(Nc4ccc(OCc5cccc(F)c5)c(Cl)c4)c3c2)o1 [lapatinib]
How it was run: (§1)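 The values are log-two fold changes in thermal stability compared with solvent controls and come from duplicates. They were obtained by TMTpro 16plex LC-MS/MS, with channel sums equalised, on the supernatant after 21,000xg for 90 min. That supernatant came from crude K562 extract at 1 mg/mL protein treated with 10 μM compound for 30 min, heated for 3 min across 48°C-58°C, pooled and brought to 0.5% NP-40 at 4°C.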

[2] = compound: CS(=O)(=O)N1CCN(Cc2cc3nc(-c4cccc5[nH]ncc45)nc(N4CCOCC4)c3s2)CC1 [pictilisib]
How it was run: as §1

[3] = compound: C[C@@H](Oc1cc(-c2cnn(C3CCNCC3)c2)cnc1N)c1c(Cl)ccc(F)c1Cl [crizotinib]
How it was run: as §1

[4] = compound: C[C@H](C1=CC=C(C=C1)C(=O)NC2=C3C=CNC3=NC=C2)N
How it was run: as §1

[5] = compound: C[C@H](Nc1ncnc2nc[nH]c12)c1cc2cccc(Cl)c2c(=O)n1-c1ccccc1 [duvelisib]
How it was run: as §1

[6] = compound: Cc1cc(Nc2cc(CN3CCOCC3)c3nc(C)c(Cc4ccc(Cl)cc4F)n3n2)n[nH]1 [gandotinib]
How it was run: as §1

[7] = compound: Cc1cc(Nc2cc(N3CCN(C)CC3)nc(Sc3ccc(NC(=O)C4CC4)cc3)n2)n[nH]1 [tozasertib]
How it was run: as §1

[8] = compound: Cc1ccc(-n2nc(C(C)(C)C)cc2NC(=O)Nc2ccc(OCCN3CCOCC3)c3ccccc23)cc1 [doramapimod]
How it was run: as §1

[9] = compound: Cc1ccc(NC(=O)c2ccc(CN3CC[C@H](N(C)C)C3)c(C(F)(F)F)c2)cc1Nc1nccc(-c2cncnc2)n1 [bafetinib]
How it was run: as §1

[10] = compound: Cc1cccc(CC(=O)N2CCc3c2ccc(-c2cn(C)c4ncnc(N)c24)c3F)n1
How it was run: as §1

[11] = compound: Cc1cn(-c2cc(NC(=O)c3ccc(C)c(Nc4nccc(-c5cccnc5)n4)c3)cc(C(F)(F)F)c2)cn1 [nilotinib]
How it was run: as §1

[12] = compound: Cc1nc(Nc2n[nH]c3c2CN(C(=O)N[C@H](CN(C)C)c2ccccc2)C3(C)C)c2sccc2n1
How it was run: as §1

[13] = compound: Cc1nc(Nc2ncc(C(=O)Nc3c(C)cccc3Cl)s2)cc(N2CCN(CCO)CC2)n1 [dasatinib]
How it was run: as §1

[14] = compound: Cc1ncc(-c2ccnc(Nc3ccc(S(C)(=O)=O)cc3)n2)n1C(C)C
How it was run: as §1

[15] = compound: Cn1cc(-c2ccc3c(c2)CCN3C(=O)Cc2cccc(C(F)(F)F)c2)c2c(N)ncnc21
How it was run: as §1

[16] = compound: Cn1cc(CNCC2CCN(c3ncc(C(=O)NO)cn3)CC2)c2ccccc21 [quisinostat]
How it was run: as §1

[17] = compound: Cn1cncc1[C@@](N)(c1ccc(Cl)cc1)c1ccc2c(c1)c(-c1cccc(Cl)c1)cc(=O)n2C [tipifarnib]
How it was run: as §1

[18] = compound: NC(=O)Nc1cc(-c2cccc(F)c2)sc1C(=O)N[C@H]1CCCNC1
How it was run: as §1

[19] = compound: NC(=O)c1cnc(N[C@@H]2CCCC[C@@H]2N)nc1Nc1cccc(-n2nccn2)c1
How it was run: as §1

[20] = compound: NC1(c2ccc(-c3nc4ccn5c(=O)[nH]nc5c4cc3-c3ccccc3)cc2)CCC1
How it was run: as §1

Measured: log2 fold change

ACIN1 isoform 5 (UniProt Q9UKV3)
inactive: [1] 0.012 | [2] -0.024 | [3] 0.034 | [4] 0.022 | [5] -0.002 | [6] -0.003 | [7] 0.003 | [8] 0.01 | [9] -0.013 | [10] 0.002 | [11] 0.017 | [12] -0.018 | [13] -0.012 | [14] 0.001 | [15] 0.008 | [16] 0.011 | [17] 0 | [18] -0.063 | [19] 0.024 | [20] 0.01

ARHGAP25 isoform 4 (UniProt P42331)
UniProt P42331, sequence (P42331 whole entry, looked up): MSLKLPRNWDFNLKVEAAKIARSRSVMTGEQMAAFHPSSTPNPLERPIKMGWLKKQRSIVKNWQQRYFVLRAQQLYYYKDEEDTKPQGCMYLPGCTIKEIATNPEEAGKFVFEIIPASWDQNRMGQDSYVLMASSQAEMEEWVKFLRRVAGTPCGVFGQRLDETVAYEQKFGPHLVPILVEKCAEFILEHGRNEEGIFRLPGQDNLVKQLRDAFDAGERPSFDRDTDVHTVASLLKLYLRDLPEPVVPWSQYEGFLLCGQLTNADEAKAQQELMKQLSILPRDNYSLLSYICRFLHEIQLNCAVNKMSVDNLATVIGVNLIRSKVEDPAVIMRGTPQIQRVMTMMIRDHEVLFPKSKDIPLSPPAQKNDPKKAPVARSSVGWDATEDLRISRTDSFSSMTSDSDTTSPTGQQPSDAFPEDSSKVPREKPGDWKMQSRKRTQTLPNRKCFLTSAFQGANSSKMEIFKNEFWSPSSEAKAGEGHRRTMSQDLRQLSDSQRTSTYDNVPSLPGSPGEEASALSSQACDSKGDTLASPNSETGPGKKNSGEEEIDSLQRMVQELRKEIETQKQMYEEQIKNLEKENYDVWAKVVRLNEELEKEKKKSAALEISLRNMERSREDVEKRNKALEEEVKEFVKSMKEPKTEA
inactive: [1] 0.011 | [2] -0.024 | [3] -0.053 | [4] -0.011 | [5] 0.008 | [6] -0.024 | [7] -0.006 | [8] -0.005 | [9] -0.075 | [10] 0.081 | [11] -0.037 | [12] 0.039 | [13] -0.039 | [14] 0.022 | [15] 0.008 | [16] -0.115 | [17] -0.016 | [18] 0.017 | [19] 0.028 | [20] -0.009

ANAPC7 (UniProt Q9UJX3)
UniProt Q9UJX3, sequence (Q9UJX3 whole entry, looked up): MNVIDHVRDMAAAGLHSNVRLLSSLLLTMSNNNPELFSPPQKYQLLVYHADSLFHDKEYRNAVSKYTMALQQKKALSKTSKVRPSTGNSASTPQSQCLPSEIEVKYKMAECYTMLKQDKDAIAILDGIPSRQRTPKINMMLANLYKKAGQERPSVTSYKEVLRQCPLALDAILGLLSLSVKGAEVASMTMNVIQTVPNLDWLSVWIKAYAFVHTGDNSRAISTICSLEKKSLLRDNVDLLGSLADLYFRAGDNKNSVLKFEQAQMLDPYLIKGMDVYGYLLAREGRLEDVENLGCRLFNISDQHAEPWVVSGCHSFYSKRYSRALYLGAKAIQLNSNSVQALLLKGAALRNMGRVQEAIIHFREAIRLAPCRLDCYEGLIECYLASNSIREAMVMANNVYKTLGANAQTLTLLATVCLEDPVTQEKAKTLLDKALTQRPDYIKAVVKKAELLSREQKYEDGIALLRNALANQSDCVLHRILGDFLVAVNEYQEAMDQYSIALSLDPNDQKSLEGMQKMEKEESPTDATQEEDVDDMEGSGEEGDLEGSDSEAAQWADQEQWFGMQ
inactive: [1] -0.017 | [2] 0.002 | [3] -0.029 | [4] -0.009 | [5] -0.018 | [6] -0.042 | [7] -0.019 | [8] 0.023 | [9] -0.036 | [10] 0.002 | [11] -0.004 | [12] -0.006 | [13] -0.004 | [14] 0.008 | [15] 0.02 | [16] -0.054 | [17] -0.019 | [18] 0.03 | [19] 0 | [20] -0.018

AKAP8 (UniProt O43823)
active: [11] -0.3
inactive: [1] 0.008 | [2] -0.126 | [3] 0.023 | [4] 0.035 | [5] 0.022 | [6] 0.003 | [7] 0.017 | [8] -0.071 | [9] -0.119 | [10] 0.039 | [12] 0.039 | [13] 0.01 | [14] -0.001 | [15] 0.006 | [16] -0.075 | [17] 0.025 | [18] 0.084 | [19] 0.022 | [20] 0.059

ALDH5A1 isoform 2 (UniProt P51649)
UniProt P51649, sequence (P51649 whole entry, looked up): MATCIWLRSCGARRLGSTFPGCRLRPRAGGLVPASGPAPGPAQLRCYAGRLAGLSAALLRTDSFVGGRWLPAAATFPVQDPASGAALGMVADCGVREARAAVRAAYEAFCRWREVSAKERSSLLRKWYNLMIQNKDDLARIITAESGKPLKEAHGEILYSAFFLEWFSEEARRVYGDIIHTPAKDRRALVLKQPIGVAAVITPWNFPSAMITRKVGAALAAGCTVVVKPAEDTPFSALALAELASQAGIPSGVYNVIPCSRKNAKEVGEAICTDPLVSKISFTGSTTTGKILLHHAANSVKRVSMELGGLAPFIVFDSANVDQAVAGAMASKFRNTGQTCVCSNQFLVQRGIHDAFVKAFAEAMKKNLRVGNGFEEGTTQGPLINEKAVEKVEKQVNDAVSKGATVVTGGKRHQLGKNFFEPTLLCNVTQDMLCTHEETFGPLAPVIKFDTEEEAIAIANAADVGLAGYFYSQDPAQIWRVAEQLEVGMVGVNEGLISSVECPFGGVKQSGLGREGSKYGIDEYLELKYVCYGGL
inactive: [1] -0.012 | [2] -0.049 | [3] -0.044 | [4] 0 | [5] -0.056 | [6] -0.059 | [7] 0.005 | [8] -0.011 | [9] 0.008 | [10] -0.035 | [11] 0.003 | [12] -0.019 | [13] -0.005 | [14] -0.015 | [15] -0.003 | [16] 0.028 | [17] -0.063 | [18] 0.04 | [19] 0.004 | [20] -0.023

ABCF3 (UniProt Q9NUQ8)
inactive: [1] -0.019 | [2] 0.006 | [3] -0.033 | [4] 0.02 | [5] 0.018 | [6] -0.075 | [7] 0.063 | [8] 0.011 | [9] -0.062 | [10] 0.017 | [11] -0.025 | [12] 0.014 | [13] -0.053 | [14] 0.001 | [15] 0.044 | [16] -0.04 | [17] -0.003 | [18] 0.012 | [19] 0.011 | [20] -0.062

ARL1 (UniProt P40616)
UniProt P40616, sequence (P40616 whole entry, looked up): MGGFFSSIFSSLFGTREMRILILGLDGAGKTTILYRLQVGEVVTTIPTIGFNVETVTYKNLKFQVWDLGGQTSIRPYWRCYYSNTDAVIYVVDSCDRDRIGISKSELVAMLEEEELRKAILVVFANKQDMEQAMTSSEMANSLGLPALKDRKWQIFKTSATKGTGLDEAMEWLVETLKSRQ
inactive: [1] 0.001 | [2] 0.051 | [3] -0.028 | [4] -0.056 | [5] 0.001 | [6] 0.159 | [7] 0.004 | [9] -0.027 | [10] 0.096 | [11] 0.092 | [12] -0.074 | [13] 0.026 | [14] -0.118 | [15] -0.016 | [16] -0.082 | [17] -0.268 | [18] 0.01 | [19] -0.001 | [20] 0.005
active: [8] 0.228

AHCYL1 (UniProt O43865)
inactive: [1] -0.001 | [2] 0.008 | [3] -0.028 | [4] -0.012 | [5] 0.043 | [6] -0.067 | [7] -0.031 | [8] 0.013 | [9] -0.047 | [10] 0.001 | [11] -0.077 | [12] -0.011 | [13] -0.015 | [14] 0.021 | [15] 0.02 | [16] -0.079 | [17] -0.001 | [18] 0.066 | [19] -0.005 | [20] -0.087

ADK (UniProt P55263)
UniProt P55263, sequence (P55263 whole entry, looked up): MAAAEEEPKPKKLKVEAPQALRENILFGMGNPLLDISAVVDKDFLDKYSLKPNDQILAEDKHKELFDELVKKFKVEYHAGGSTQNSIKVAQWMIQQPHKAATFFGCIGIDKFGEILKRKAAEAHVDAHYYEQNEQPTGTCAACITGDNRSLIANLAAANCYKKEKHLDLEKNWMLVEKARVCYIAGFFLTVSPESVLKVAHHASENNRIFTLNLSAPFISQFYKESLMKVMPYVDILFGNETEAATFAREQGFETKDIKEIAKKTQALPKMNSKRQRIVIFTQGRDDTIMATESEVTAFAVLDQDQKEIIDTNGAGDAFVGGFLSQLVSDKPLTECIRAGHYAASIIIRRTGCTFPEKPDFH
inactive: [1] 0.154 | [2] 0.169 | [3] 0.235 | [4] -0.007 | [5] 0.059 | [7] -0.005 | [8] 0.014 | [9] 0.292 | [10] -0.064 | [11] -0.028 | [12] 0.075 | [13] 0.463 | [14] 0.046 | [15] -0.005 | [16] -0.062 | [17] 0.324 | [18] -0.023 | [19] -0.015 | [20] 0.016
active: [6] 0.532

AGPS (UniProt O00116)
UniProt O00116, sequence (O00116 whole entry, looked up): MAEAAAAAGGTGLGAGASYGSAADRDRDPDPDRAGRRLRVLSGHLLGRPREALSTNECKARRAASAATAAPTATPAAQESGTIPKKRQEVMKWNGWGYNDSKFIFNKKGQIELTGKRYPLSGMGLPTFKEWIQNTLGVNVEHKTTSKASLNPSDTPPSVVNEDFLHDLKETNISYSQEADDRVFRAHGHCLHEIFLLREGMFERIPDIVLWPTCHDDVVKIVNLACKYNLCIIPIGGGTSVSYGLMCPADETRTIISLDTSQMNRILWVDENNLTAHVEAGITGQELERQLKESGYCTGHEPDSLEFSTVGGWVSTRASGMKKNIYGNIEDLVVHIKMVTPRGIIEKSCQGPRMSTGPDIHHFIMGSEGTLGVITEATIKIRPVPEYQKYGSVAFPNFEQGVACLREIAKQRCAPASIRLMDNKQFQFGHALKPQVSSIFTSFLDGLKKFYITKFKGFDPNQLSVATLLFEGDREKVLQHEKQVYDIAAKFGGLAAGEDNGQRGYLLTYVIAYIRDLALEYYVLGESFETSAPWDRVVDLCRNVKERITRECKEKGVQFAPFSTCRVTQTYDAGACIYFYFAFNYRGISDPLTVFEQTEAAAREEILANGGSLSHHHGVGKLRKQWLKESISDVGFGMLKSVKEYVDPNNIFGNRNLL
inactive: [1] -0.017 | [2] -0.049 | [3] -0.02 | [4] -0.033 | [5] -0.011 | [6] 0.019 | [7] 0.015 | [8] 0.025 | [9] 0.002 | [10] 0.083 | [11] -0.014 | [12] -0.021 | [13] -0.033 | [14] 0.05 | [15] 0.008 | [16] 0.064 | [17] -0.015 | [18] 0.014 | [19] 0.004 | [20] 0.003

APOBEC3C (UniProt Q9NRW3)
UniProt Q9NRW3, sequence (Q9NRW3 whole entry, looked up): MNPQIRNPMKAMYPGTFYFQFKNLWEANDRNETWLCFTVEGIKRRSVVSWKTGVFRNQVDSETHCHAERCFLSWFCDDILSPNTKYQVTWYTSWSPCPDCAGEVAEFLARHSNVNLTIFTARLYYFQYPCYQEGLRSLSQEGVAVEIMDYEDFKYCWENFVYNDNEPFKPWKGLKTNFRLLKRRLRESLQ
inactive: [1] 0.011 | [2] 0.033 | [3] -0.09 | [4] -0.058 | [5] 0.021 | [6] 0.066 | [7] -0.055 | [8] 0.1 | [9] -0.023 | [10] 0.153 | [11] 0.082 | [12] -0.014 | [13] -0.005 | [14] 0 | [15] 0.042 | [16] -0.144 | [17] -0.024 | [18] -0.067 | [19] -0.001 | [20] 0.028

ANKRD52 (UniProt Q8NB46)
UniProt Q8NB46, sequence (Q8NB46 whole entry, looked up): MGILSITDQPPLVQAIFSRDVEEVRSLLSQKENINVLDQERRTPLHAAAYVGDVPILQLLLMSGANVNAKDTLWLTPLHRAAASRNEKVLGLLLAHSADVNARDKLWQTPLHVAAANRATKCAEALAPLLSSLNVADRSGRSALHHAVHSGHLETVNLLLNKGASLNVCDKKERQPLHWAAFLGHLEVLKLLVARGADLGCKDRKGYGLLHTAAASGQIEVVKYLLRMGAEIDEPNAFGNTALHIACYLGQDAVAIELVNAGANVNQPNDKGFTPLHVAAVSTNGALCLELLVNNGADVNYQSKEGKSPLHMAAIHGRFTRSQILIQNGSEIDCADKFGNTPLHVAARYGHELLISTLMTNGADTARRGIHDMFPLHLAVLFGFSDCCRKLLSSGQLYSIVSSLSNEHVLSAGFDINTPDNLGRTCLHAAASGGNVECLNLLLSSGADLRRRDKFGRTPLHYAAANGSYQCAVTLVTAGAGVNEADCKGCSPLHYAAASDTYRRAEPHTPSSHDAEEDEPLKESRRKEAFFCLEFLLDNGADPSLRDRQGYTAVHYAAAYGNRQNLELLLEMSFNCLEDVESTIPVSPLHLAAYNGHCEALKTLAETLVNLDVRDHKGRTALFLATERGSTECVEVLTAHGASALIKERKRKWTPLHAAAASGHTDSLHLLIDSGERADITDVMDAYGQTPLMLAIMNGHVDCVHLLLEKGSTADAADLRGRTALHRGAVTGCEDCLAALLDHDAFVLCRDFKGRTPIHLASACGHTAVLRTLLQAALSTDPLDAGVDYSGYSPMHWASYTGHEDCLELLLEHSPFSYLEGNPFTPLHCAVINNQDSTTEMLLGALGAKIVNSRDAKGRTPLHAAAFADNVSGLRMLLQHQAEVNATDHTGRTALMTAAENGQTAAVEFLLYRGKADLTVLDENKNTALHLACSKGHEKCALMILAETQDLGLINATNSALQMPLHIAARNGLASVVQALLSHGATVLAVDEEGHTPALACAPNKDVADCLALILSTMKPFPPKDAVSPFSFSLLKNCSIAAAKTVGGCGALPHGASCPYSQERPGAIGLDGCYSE
inactive: [1] -0.133 | [2] -0.036 | [3] -0.11 | [4] -0.004 | [5] 0.01 | [6] 0.012 | [7] 0 | [8] 0.001 | [9] -0.071 | [10] 0.034 | [11] 0.041 | [12] 0.003 | [13] -0.048 | [14] -0.026 | [15] -0.045 | [16] -0.037 | [17] -0.017 | [18] 0.005 | [19] -0.056 | [20] -0.028

ACACA isoform 4 (UniProt Q13085)
inactive: [1] -0.019 | [2] 0 | [3] -0.081 | [4] -0.001 | [5] 0.032 | [6] -0.068 | [7] 0.033 | [8] 0.045 | [9] -0.056 | [10] 0.061 | [11] -0.032 | [12] 0.004 | [13] -0.037 | [14] 0.028 | [15] 0.043 | [16] -0.024 | [17] 0.081 | [18] 0.03 | [19] 0.01 | [20] -0.019

ANKRD54 (UniProt Q6NXT1)
UniProt Q6NXT1, sequence (Q6NXT1 whole entry, looked up): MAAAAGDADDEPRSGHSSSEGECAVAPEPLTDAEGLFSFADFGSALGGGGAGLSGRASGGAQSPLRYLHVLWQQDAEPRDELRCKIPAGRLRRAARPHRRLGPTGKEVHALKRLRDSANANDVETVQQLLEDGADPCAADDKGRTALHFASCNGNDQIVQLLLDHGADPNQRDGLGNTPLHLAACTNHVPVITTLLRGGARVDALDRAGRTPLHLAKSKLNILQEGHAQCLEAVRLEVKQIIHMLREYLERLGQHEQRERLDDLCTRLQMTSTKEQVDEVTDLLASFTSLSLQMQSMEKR
inactive: [1] 0.038 | [2] -0.008 | [3] 0.058 | [4] 0.01 | [5] 0.008 | [6] 0.049 | [7] -0.002 | [8] 0.044 | [9] -0.029 | [10] -0.007 | [11] 0.053 | [12] -0.003 | [13] -0.013 | [14] 0.05 | [15] -0.018 | [16] -0.024 | [17] 0.019 | [18] -0.013 | [19] 0 | [20] 0.04

APOB (UniProt P04114)
inactive: [1] 0.054 | [2] 0.004 | [3] -0.003 | [4] -0.182 | [5] 0.104 | [6] 0.084 | [7] 0.015 | [8] 0.024 | [9] -0.091 | [10] 0.06 | [11] -0.002 | [12] 0.022 | [13] -0.096 | [14] -0.017 | [15] -0.038 | [16] -0.092 | [17] 0.033 | [18] 0.013 | [19] -0.035 | [20] 0.008

AMD1 (UniProt P17707)
UniProt P17707, sequence (P17707 whole entry, looked up): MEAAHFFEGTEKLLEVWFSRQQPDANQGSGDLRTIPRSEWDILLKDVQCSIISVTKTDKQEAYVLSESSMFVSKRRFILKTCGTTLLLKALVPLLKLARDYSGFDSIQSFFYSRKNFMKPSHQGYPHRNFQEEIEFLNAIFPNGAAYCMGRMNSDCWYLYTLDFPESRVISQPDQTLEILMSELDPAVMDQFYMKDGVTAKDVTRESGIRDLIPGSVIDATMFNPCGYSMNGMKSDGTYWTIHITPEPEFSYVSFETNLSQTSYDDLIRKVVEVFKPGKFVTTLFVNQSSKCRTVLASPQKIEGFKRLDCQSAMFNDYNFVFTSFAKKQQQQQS
inactive: [1] -0.125 | [2] 0.056 | [3] 0.035 | [4] -0.099 | [5] 0.12 | [6] 0.107 | [7] 0.05 | [8] 0.316 | [9] -0.07 | [10] 0.048 | [11] -0.05 | [12] -0.04 | [13] -0.031 | [14] -0.001 | [15] 0.055 | [16] -0.145 | [17] -0.005 | [18] 0.151 | [19] 0.229 | [20] -0.022

Reference: the supplement of paper PMC10849652
